From PubChem BioAssay AID1159580 (chemical genetic matrix, 2015)
“And” between values parts separate entries of the source, which are not always exact repeats. Equal values may be shown once. In all, about 5,500 compounds went through this assay and about 2,000 (36%) were called active. Another 18% or so got no clear call; they are omitted. Cut-off read from the data, not from the text of the source: active = normalized growth mostly below about 0.91 (no sharp cut-off); inconclusive = no clear call, values can overlap the other calls; inactive = mostly above about 0.92. This is one part of the list.

Assay: chemical genetic growth profiling, strain panel (AID 1159580);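 note: tested at 20 µM; growth read once vehicle control cultures reached saturation at 30 °C; 1 = growth at the plate median or of vehicle wells; lower values mean less growth of the strain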
Conditions: growth OD

Measured: normalized growth

NCCCNCCSP(=O)(O)O
inactive: S. cerevisiae deletion strains, locus YJR075W, strain HOC1, hits give low values 1.01 | S. cerevisiae deletion strains, locus YKL009W, strain mrt4, hits give low values 0.969 | S. cerevisiae deletion strains, locus YKL068W, hits give low values 0.982 | S. cerevisiae deletion strains, locus YKL085W, strain MDH1 (second series), hits give low values 0.985 | S. cerevisiae deletion strains, locus YKL085W, strain MDH1, hits give low values 0.985 | S. cerevisiae deletion strains, locus YKL160W, strain elf1, hits give low values 0.963 | S. cerevisiae deletion strains, locus YKL190W, strain CNB1, hits give low values 0.988 | S. cerevisiae deletion strains, locus YKR001C, strain vps1, hits give low values 0.986 | S. cerevisiae deletion strains, locus YKR026C, strain gcn3, hits give low values 0.984 | S. cerevisiae deletion strains, locus YKR091W, strain srl3, hits give low values 0.969 | S. cerevisiae deletion strains, locus YLL001W, strain dnm1, hits give low values 0.954 | S. cerevisiae deletion strains, locus YLL026W, hits give low values 0.972 | S. cerevisiae deletion strains, locus YLL041C, strain sdh2, hits give low values 0.983 | S. cerevisiae deletion strains, locus YLR027C, strain aat2, hits give low values 0.964 | S. cerevisiae deletion strains, locus YLR039C, strain RIC1, hits give low values 0.974 | S. cerevisiae deletion strains, locus YLR058C, strain SHM2, hits give low values 0.989 | S. cerevisiae deletion strains, locus YLR102C, strain apc9, hits give low values 0.992 | S. cerevisiae deletion strains, locus YLR221C, strain rsa3, hits give low values 0.952 | S. cerevisiae deletion strains, locus YLR258W, strain gsy2, hits give low values 0.994 | S. cerevisiae deletion strains, locus YLR262C, strain YPT6 (second series), hits give low values 0.96 | S. cerevisiae deletion strains, locus YLR262C, strain YPT6, hits give low values 0.973 | S. cerevisiae deletion strains, locus YLR268W, strain sec22, hits give low values 0.995 | S. cerevisiae deletion strains, locus YLR320W, strain mms22, hits give low values 0.961 | S. cerevisiae deletion strains, locus YLR330W, strain CHS5, hits give low values 0.989 | S. cerevisiae deletion strains, locus YLR342W, strain FKS1 (second series), hits give low values 0.975 | S. cerevisiae deletion strains, locus YLR342W, strain FKS1, hits give low values 0.979 | S. cerevisiae deletion strains, locus YLR357W, strain rsc2, hits give low values 0.957 | S. cerevisiae deletion strains, locus YLR370C, strain arc18, hits give low values 0.969 | S. cerevisiae deletion strains, locus YLR371W, strain rom2, hits give low values 0.974 | S. cerevisiae deletion strains, locus YLR384C, strain iki3, hits give low values 0.96 | S. cerevisiae deletion strains, locus YLR418C, strain cdc73, hits give low values 1.01 | S. cerevisiae deletion strains, locus YML016C, strain PPZ1, hits give low values 0.99 | S. cerevisiae deletion strains, locus YML032C, strain rad52, hits give low values 0.978 | S. cerevisiae deletion strains, locus YML120C, strain ndi1, hits give low values 0.964 | S. cerevisiae deletion strains, locus YML124C, strain tub3, hits give low values 0.991 | S. cerevisiae deletion strains, locus YMR058W, strain fet3, hits give low values 0.976 | S. cerevisiae deletion strains, locus YMR078C, strain ctf18, hits give low values 0.981 | S. cerevisiae deletion strains, locus YMR125W, strain sto1, hits give low values 0.975 | S. cerevisiae deletion strains, locus YMR129W, hits give low values 0.99 | S. cerevisiae deletion strains, locus YMR205C, strain PFK2, hits give low values 0.937 | S. cerevisiae deletion strains, locus YMR223W, strain ubp8, hits give low values 0.973 | S. cerevisiae deletion strains, locus YMR231W, strain pep5, hits give low values 0.978 | S. cerevisiae deletion strains, locus YMR263W, strain SAP30, hits give low values 0.997 and 0.98 | S. cerevisiae deletion strains, locus YMR307W, strain GAS1, hits give low values 0.974 | S. cerevisiae deletion strains, locus YNL067W, strain RPL9B, hits give low values 0.984 | S. cerevisiae deletion strains, locus YNL071W, strain lat1, hits give low values 0.983 | S. cerevisiae deletion strains, locus YNL128W, strain TEP1, hits give low values 1.01 and 1 | S. cerevisiae deletion strains, locus YNL153C, strain GIM3, hits give low values 1.01 and 0.993 | S. cerevisiae deletion strains, locus YNL175C, strain NOP13, hits give low values 1.01 | S. cerevisiae deletion strains, locus YNL197C, strain WHI3, hits give low values 1 | S. cerevisiae deletion strains, locus YNL209W, strain ssb2, hits give low values 0.981 | S. cerevisiae deletion strains, locus YNL224C, strain SQS1, hits give low values 0.988 | S. cerevisiae deletion strains, locus YNL233W, strain BNI4, hits give low values 0.997 | S. cerevisiae deletion strains, locus YNL248C, strain rpa49, hits give low values 0.977 | S. cerevisiae deletion strains, locus YNL250W, strain rad50, hits give low values 0.981 | S. cerevisiae deletion strains, locus YNL271C, strain bni1, hits give low values 0.994 | S. cerevisiae deletion strains, locus YNL298W, strain CLA4, hits give low values 0.988 | S. cerevisiae deletion strains, locus YNL307C, strain MCK1, hits give low values 0.989 | S. cerevisiae deletion strains, locus YNL322C, strain KRE1 (second series), hits give low values 0.956 | S. cerevisiae deletion strains, locus YNL322C, strain KRE1, hits give low values 1 | S. cerevisiae deletion strains, locus YNR049C, strain mso1, hits give low values 0.963 | S. cerevisiae deletion strains, locus YNR052C, strain pop2, hits give low values 0.986 | S. cerevisiae deletion strains, locus YOL006C, strain TOP1, hits give low values 1.02 | S. cerevisiae deletion strains, locus YOL012C, strain htz1 0.741 | S. cerevisiae deletion strains, locus YOL147C, strain pex11, hits give low values 0.988 | S. cerevisiae deletion strains, locus YOR001W, strain rrp6, hits give low values 1.02 | S. cerevisiae deletion strains, locus YOR061W, strain CKA2, hits give low values 1 | S. cerevisiae deletion strains, locus YOR069W, strain VPS5, hits give low values 0.995 | S. cerevisiae deletion strains, locus YOR070C, strain gyp1, hits give low values 0.982 | S. cerevisiae deletion strains, locus YOR080W, strain dia2, hits give low values 0.968 | S. cerevisiae deletion strains, locus YOR083W, strain WHI5 (second series), hits give low values 1.01 | S. cerevisiae deletion strains, locus YOR083W, strain WHI5, hits give low values 0.96 | S. cerevisiae deletion strains, locus YOR106W, strain vam3, hits give low values 0.931 | S. cerevisiae deletion strains, locus YOR136W, strain idh2, hits give low values 0.992 | S. cerevisiae deletion strains, locus YOR144C, strain elg1, hits give low values 0.982 | S. cerevisiae deletion strains, locus YOR184W, strain ser1, hits give low values 0.962 | S. cerevisiae deletion strains, locus YOR265W, strain rbl2, hits give low values 0.984 | S. cerevisiae deletion strains, locus YOR270C, strain vph1, hits give low values 0.924 | S. cerevisiae deletion strains, locus YOR290C, strain snf2, hits give low values 0.965 | S. cerevisiae deletion strains, locus YOR316C, strain cot1, hits give low values 0.977 | S. cerevisiae deletion strains, locus YPL051W, strain arl3, hits give low values 0.987 | S. cerevisiae deletion strains, locus YPL055C, strain LGE1, hits give low values 1.02 and 0.958 | S. cerevisiae deletion strains, locus YPL078C, strain atp4, hits give low values 0.971 | S. cerevisiae deletion strains, locus YPL106C, strain sse1, hits give low values 0.954 | S. cerevisiae deletion strains, locus YPL240C, strain hsp82, hits give low values 0.993 | S. cerevisiae deletion strains, locus YPL241C, strain CIN2, hits give low values 0.998 and 0.991 | S. cerevisiae deletion strains, locus YPR119W, strain clb2, hits give low values 0.995 | S. cerevisiae deletion strains, locus YPR141C, strain kar3, hits give low values 0.976 | S. cerevisiae deletion strains, locus YPR163C, strain tif3, hits give low values 0.986 | S. cerevisiae deletion strains, locus YPR167C, strain met16, hits give low values 0.995 | S. cerevisiae deletion strains, strain wtn01, hits give low values 0.99 | S. cerevisiae strains, strain wild type, hits give low values 0.977
